G9a block – inhibitors of human histone lysine methyltransferase G9a; Q96KQ7; 350,000 tested, 8.8% active; Potency, µM (titrated, usually from 102 µM), hits mostly inhibitors; G9a H3K9 monomethylation, AlphaScreen, 2 h; AID 504332; note: nearly all actives have a fitted effect of over 75% in size
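Chemiluminescent proximity detection of H3K9 monomethylation, read after 10 min bead incubation in the dark. Reaction: 20 nM G9a, 500 nM biotin-H3K9 peptide, 20 uM SAM cofactor, 2 h, room temperature, following 15 min enzyme-compound preincubation.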
JMJD2A Tudor inh – JMJD2A Tudor domain (human) inhibition | O75164 | Potency, µM (top dose mostly 114 µM), hits mostly inhibitors | AID 504339 | AlphaScreen JMJD2A-Tudor / H3K4me3 peptide binding | 390,000 tested, 4.4% active; note: nearly all actives have a fitted effect of over 50% in size
BAZ2B inh – BAZ2B (human) inhibition; AlphaScreen BAZ2B-H3K14Ac peptide displacement; 360,000 tested, 4.4% active; Q9UIF8; Potency, µM (doses to about 114 µM), most hits filed as inhibitors; note: nearly all actives have a fitted effect of over 60% in size
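AlphaScreen luminescence quantifies BAZ2B engagement of H3K14Ac peptide; the protein and biotinylated peptide are both at 50 nM final, buffer PBS pH 7.4 with 0.01% Tween-20, all steps at room temperature.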
PI5P4K alpha inh – inhibitors of human PI5P4K alpha | PI5P4Kalpha enzyme, ADP-Glo luminescence, 60 min; stronger effect = lower value | P48426 | 330,000 tested, 1.2% active | max response, %; active = max response of -50% or lower; inconclusive = between -30% and -50%; inactive = -30% or higher; note: value at the top dose of about 77 µM
Target sequence (P48426 whole entry, looked up): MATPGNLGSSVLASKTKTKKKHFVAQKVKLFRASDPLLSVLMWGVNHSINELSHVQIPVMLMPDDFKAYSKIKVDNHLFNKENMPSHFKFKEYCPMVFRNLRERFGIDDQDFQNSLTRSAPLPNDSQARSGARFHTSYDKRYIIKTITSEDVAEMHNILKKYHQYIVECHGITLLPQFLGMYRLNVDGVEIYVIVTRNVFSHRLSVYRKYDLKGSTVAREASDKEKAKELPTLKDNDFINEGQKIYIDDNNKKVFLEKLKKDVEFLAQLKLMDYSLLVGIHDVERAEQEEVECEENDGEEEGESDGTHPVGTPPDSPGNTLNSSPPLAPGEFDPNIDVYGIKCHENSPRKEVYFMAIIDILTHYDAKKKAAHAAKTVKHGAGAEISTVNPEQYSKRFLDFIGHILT
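Luminescence from ADP-Glo served as readout of PI5P4Kalpha activity in a qHTS format. Reaction: enzyme, substrate, compound, ATP at 5 microM final, 60 min at RT.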
PLK1 PBD block – inhibitors of human PLK1 polo-box domain binding; P53350; Plk1 PBD binding of FITC phosphopeptide, fluorescence polarization; Potency, µM, actives largely listed as inhibitors; 360,000 tested, 2.8% active; AID 720504; note: series mostly up to about 57 µM; nearly all actives have a fitted effect of over 65% in size
HP1b binding inh – inhibitors of HP1-beta chromodomain binding to methylated histone tails; AID 540317; Potency, µM (doses to about 114 µM), hits mostly inhibitors; 390,000 tested, 0.56% active; P83916; AlphaScreen HP1-beta / biotin-H3K9me3 peptide binding; note: nearly all actives have a fitted effect of over 70% in size
Target sequence (P83916 whole entry, looked up): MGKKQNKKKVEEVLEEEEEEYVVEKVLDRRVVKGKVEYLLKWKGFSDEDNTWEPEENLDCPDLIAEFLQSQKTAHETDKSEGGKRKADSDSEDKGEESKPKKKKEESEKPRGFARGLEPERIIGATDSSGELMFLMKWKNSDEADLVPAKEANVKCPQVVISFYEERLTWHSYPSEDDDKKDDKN
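AlphaScreen: HP1-beta (50 nM) preformed 30 min with biotin-H3(1-18)K9me3 peptide (50 nM) in PBS pH 7.4, 0.01% Tween-20. Compound added for 30 min at RT, then streptavidin donor/nickel chelate acceptor beads (10 ug/mL) for 30 min.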
Each line names hits and unclear results; the compound was inactive in the other large screens. Compounds with a hit are over-represented: about 12% of the library has one in this group of screens. Unless noted, calls come from the whole dose curve; as a rule, active = well fitted curve in the direction sought with a large enough effect; inconclusive = small, poorly fitted or top-dose-only effect, or another doubt; inactive = no such curve, though single readings can be large; an effect the other way counts as inactive or inconclusive.

COc1ccc(-c2ccoc2)cc1C1C2C=CCC(C)C2C(=O)N1Cc1ccccc1 (centres undefined)	JMJD2A Tudor inh inconclusive (no result: G9a block, BAZ2B inh, PI5P4K alpha inh, PLK1 PBD block)
Cc1ccc(NC(=S)c2nc3ccccc3[nH]2)cc1	JMJD2A Tudor inh inconclusive, BAZ2B inh 10µM, HP1b binding inh inconclusive
CCS(=O)(=O)c1ncc(Cl)c(C(=O)Nc2ccc(S(=O)(=O)N3CCCC(C)C3)cc2)n1 (centres undefined)	G9a block 79µM, JMJD2A Tudor inh inconclusive, PLK1 PBD block inconclusive
Cc1cccc(C)c1Nc1c(-c2ccc(O)cc2)nc2sccn12	G9a block 3.98µM, JMJD2A Tudor inh 44.7µM, BAZ2B inh 39.8µM, HP1b binding inh 15.8µM (no result: PI5P4K alpha inh, PLK1 PBD block)
Cn1ccnc1/C(=N\NC(=O)c1ccccc1)c1cccc([N+](=O)[O-])c1	G9a block 39.8µM
CCC1(c2ccc(Cl)cc2)NC(=S)N(c2ccccc2)N1 (centres undefined)	G9a block 13µM, PLK1 PBD block inconclusive
COC(=O)c1sccc1NC(=O)CN(C)NS(=O)(=O)c1ccc([N+](=O)[O-])cc1	JMJD2A Tudor inh 56µM, PLK1 PBD block 24µM
O=C1c2ccccc2S(=O)(=O)N1Cc1nnc(-c2ccccc2Br)o1	G9a block inconclusive
COc1cccc(C(=O)NN/C(C)=C/C(=O)C(F)(F)C(F)(F)C(F)(F)F)c1	JMJD2A Tudor inh inconclusive, PLK1 PBD block 27µM
Cc1cccc(NC(=O)C(C)SCc2nc3sc4c(c3c(=O)[nH]2)CCCC4)n1 (centres undefined)	G9a block 56.2µM, PI5P4K alpha inh inconclusive
O=C(NCc1ccc(Cl)cc1)NC1COc2ccccc2C1 (centres undefined)	none (no result: PI5P4K alpha inh, PLK1 PBD block)
COc1cc2c(c(O)c1OC)-c1c(cc(OC)c(OC)c1O)[C@@H](OC(=O)c1ccccc1)[C@@](C)(O)[C@@H](C)[C@@H]2OC(C)=O	BAZ2B inh 50µM (no result: JMJD2A Tudor inh, PI5P4K alpha inh, PLK1 PBD block, HP1b binding inh)
O=C1CC(c2cccs2)Sc2nc3ccccc3n21 (centres undefined)	G9a block inconclusive
CCCc1nc2nc(C)c(NS(=O)(=O)c3ccc4c(c3)CCCC4)c(=O)n2[nH]1	none
Cc1cccc(N(CC(=O)Nc2ccc(F)cc2)S(C)(=O)=O)c1	none
C=CCn1cc(/C=N/NC(=O)COc2cccc3cccnc23)c2ccccc21	G9a block inconclusive, JMJD2A Tudor inh inconclusive, BAZ2B inh inconclusive
O=C(Oc1cccc(C(=S)N2CCOCC2)c1)c1cc([N+](=O)[O-])cc([N+](=O)[O-])c1	G9a block 35µM, JMJD2A Tudor inh inconclusive, BAZ2B inh inconclusive, PLK1 PBD block inconclusive
CC[n+]1c(/C=C/c2ccc(OC(C)=O)c(OC)c2)ccc2ccccc21	G9a block 25µM, JMJD2A Tudor inh inconclusive
O=C(CSc1nnc(-c2ccc(O)cc2)o1)c1ccc(Br)cc1	none (no result: PI5P4K alpha inh, PLK1 PBD block)
CC(=O)OCC(=O)[C@@]12OC(C)(C)O[C@@H]1C[C@H]1[C@H]3C[C@H](F)C4=CC(=O)C=C[C@@]4(C)[C@]3(F)[C@H](O)C[C@@]12C	none (no result: JMJD2A Tudor inh, BAZ2B inh, PI5P4K alpha inh, PLK1 PBD block, HP1b binding inh)
O=C(CSc1nnc(CCc2ccccc2)n1-c1ccc(Cl)cc1)c1ccccc1	G9a block 11.2µM, PI5P4K alpha inh -50.1
CCOC(=O)[C@]12CCCC=C1N(CCC1=CCCCC1)C(=O)[C@H](CC(=O)NCc1cccs1)C2	none (no result: G9a block, JMJD2A Tudor inh, BAZ2B inh, HP1b binding inh)
CCS(=O)(=O)n1nc(-c2ccccc2)nc1NCc1ccco1	G9a block 25µM (no result: PI5P4K alpha inh)
COC1=CC(=O)OC12CCCCC2	none
COc1ccc(OC)c(NC(=O)C2(C)CCN2Cc2ccccc2Cl)c1 (centres undefined)	none (no result: G9a block, JMJD2A Tudor inh, BAZ2B inh, HP1b binding inh)
COc1ccc(Oc2ccc(/C=C/C(=O)c3ccc(O)cc3)cc2[N+](=O)[O-])cc1	G9a block 40µM, JMJD2A Tudor inh inconclusive, BAZ2B inh inconclusive
O=C1NC(Cc2ccccc2)C(=O)N1Cc1ccccc1 (centres undefined)	none (no result: G9a block, BAZ2B inh)
CC(C)N1CCc2c(sc(N)c2C#N)C1	G9a block inconclusive (no result: PI5P4K alpha inh)
CCCCOc1ccc(C2c3c(oc4ccc(C)cc4c3=O)C(=O)N2CCCN(C)C)cc1OCC (centres undefined)	none (no result: PI5P4K alpha inh, PLK1 PBD block)
Cc1ccc2c(c1)nnn2C1CCN(S(=O)(=O)c2ccc(C(=O)N3C(C)CCCC3C)cc2)CC1 (centres undefined)	G9a block 25µM, JMJD2A Tudor inh 50µM, BAZ2B inh inconclusive
c1ccc(-c2ccncn2)cc1	none (no result: G9a block, BAZ2B inh)
O=C(O)c1cc(S(=O)(=O)Nc2ccc3cn[nH]c3c2)ccc1Cl	JMJD2A Tudor inh 89µM, HP1b binding inh inconclusive (no result: G9a block, BAZ2B inh)
O=C(NCCS(=O)(=O)N1CCN(c2ccccc2)CC1)C(c1ccccc1)c1ccccc1	none (no result: PI5P4K alpha inh, PLK1 PBD block)
OCCc1c[nH]c2ccc(OCc3ccccc3)cc12	none
c1ccc2c3c([nH]c2c1)[C@@H]1[C@H]2CC[C@H]([C@H]4CCCN[C@H]42)N1CC3	G9a block 10µM (no result: JMJD2A Tudor inh, BAZ2B inh, PI5P4K alpha inh, PLK1 PBD block, HP1b binding inh)
COc1cc2nc(N(CCCN(C)C)C(=O)c3ccc(S(=O)(=O)N4CCc5ccccc54)cc3)sc2cc1OC	G9a block 11.2µM, JMJD2A Tudor inh 50.1µM, BAZ2B inh inconclusive, HP1b binding inh inconclusive
C=Cc1c(C)c2cc3[nH]c(cc4nc(cc5nc(cc1[nH]2)C(C)=C5CCC(=O)O)C(CCC(=O)O)=C4C)c(C)c3C=C	JMJD2A Tudor inh 20µM, BAZ2B inh 40µM, PI5P4K alpha inh -51, PLK1 PBD block 13µM
O=C(c1ccco1)n1nc(-c2ccccc2)nc1NCc1ccco1	JMJD2A Tudor inh 79µM, PLK1 PBD block 30µM
O=C(CSc1nnc(SCc2cccc3ccccc23)s1)N/N=C/c1c[nH]c2ccccc12	G9a block inconclusive
CCc1ccc(CN(Cc2ccco2)C(=O)c2ccc(OC)cc2)cc1	none (no result: PI5P4K alpha inh, PLK1 PBD block)
Cc1ccc(OCCC(=O)OCC(=O)NC(=O)NC2CCCCC2)cc1	none
CC(C)Cc1ccc(S(=O)(=O)Nc2cc3c(cc2N2CCOCC2)n(C)c(=O)c(=O)n3C)cc1	none (no result: PI5P4K alpha inh, PLK1 PBD block)

Compound activity deposited in PubChem BioAssay by National Center for Advancing Translational Sciences (NCATS).
